Tau FP inhib – tau fibrillization inhibition (FP); P10636; K18 P301L tau heparin fibrillization, Alexa594 FP, 6 h; Potency, µM (series often up to 57.7 µM), for the others: top-dose activity, negative = inhibition, usual class: inhibitors; actives 0.39% (n = 280,000); AID 1468; also: potency is read from the fitted curve at half-maximal effect; nearly all actives have a fitted effect of over 55% in size
Target sequence (P10636 561-689 P618L limits assumed): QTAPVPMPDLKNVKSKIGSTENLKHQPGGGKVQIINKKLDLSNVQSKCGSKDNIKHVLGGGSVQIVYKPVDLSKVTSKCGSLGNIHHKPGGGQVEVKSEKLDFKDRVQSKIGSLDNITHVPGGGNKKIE
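Human tau K18 […] P301L fragment, 15 uM unlabeled plus 0.24 uM Alexa 594-labeled tau (final), with compound and 20 uM heparin in 100 mM sodium acetate pH 7; 6 hr at 37 C, then Alexa 594 FP read.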
KDM4E inh – blocks human JMJD2E demethylase activity; B2RXH2; JMJD2E catalytic domain, FDH-coupled NADH fluorescence (FDH is formaldehyde dehydrogenase); Potency, µM (series often up to 57.1 µM), inactives show at the top dose activity change, negative = inhibition, hits mostly inhibitors; actives 1.6% (n = 230,000); AID 2147; active = well fitted inhibition curve with a large enough effect, not every such curve was filed as active; inconclusive = small, poorly fitted or top-dose-only effect, or another doubt; inactive = no such curve, though single readings can be large or run the other way;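 also: potency is read from the fitted curve at half-maximal effect; 0% = wells with enzyme and -100% = buffer wells without enzyme; nearly all actives have a fitted effect of over 50% in size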
Target sequence (B2RXH2 1-337 limits assumed): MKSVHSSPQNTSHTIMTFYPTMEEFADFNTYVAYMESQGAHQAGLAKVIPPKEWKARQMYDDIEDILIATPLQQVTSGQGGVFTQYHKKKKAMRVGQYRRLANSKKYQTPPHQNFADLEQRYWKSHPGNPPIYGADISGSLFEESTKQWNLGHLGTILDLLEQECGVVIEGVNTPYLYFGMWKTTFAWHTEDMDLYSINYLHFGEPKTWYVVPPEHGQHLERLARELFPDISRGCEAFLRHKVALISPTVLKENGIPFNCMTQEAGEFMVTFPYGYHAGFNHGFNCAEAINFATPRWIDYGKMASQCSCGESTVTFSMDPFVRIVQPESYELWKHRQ
NPSR antagonist – antagonists of human neuropeptide S receptor cAMP signaling | Q6W5P4 | CHO-NPSR cells, cAMP TR-FRET, antagonist mode | Potency, µM (titrated, usually from 38.3 µM), for the others: at the highest dose activity change, negative = inhibition, actives largely listed as inhibitors | actives 1% (n = 220,000) | AID 1461; also: potency is read from the fitted curve at half-maximal effect; nearly all actives have a fitted effect of over 50% in size
PNC inhibitor – blocks assembly of the perinucleolar compartment; PC3M PTB-GFP, PNC prevalence imaging, 16 h; active compounds read low; activity change (PNC), negative = inhibition, % at 10 µM; actives 3.1% (n = 140,000); AID 2417;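 active = readout at or below -70, meaning at least 70% loss of cells showing the perinucleolar compartment, a nuclear body marking cancer cells; inconclusive = readout between -30 and a set limit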;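 also: plate controls were DMSO wells for no effect and camptothecin positive control wells for full effect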
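Compounds are pinned in duplicate onto adhered PC3M cells stably expressing GFP-tagged PTB and incubated 16 h at 37 C. Cells are then fixed, nuclei stained with Hoechst, and PNC-positive cells counted.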
Tau fibril ThT – inhibitors of human tau fibril formation, thioflavin T binding; P10636; Potency, µM (doses to about 57.4 µM), for the others: at the top dose activity, negative = inhibition, hits mostly inhibitors; actives 2.1% (n = 270,000); recombinant tau K18 P301L, heparin-induced fibrillization, ThT fluorescence; also: potency is read from the fitted curve at half-maximal effect; nearly all actives have a fitted effect of over 55% in size
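Recombinant human tau K18 fragment […] carrying P301L, 15 uM unlabeled plus 0.24 uM Alexa 594-labeled, was fibrillized with 20 uM heparin in 100 mM sodium acetate pH 7 for 6 hr at 37 C; 30 uM ThT fluorescence read after 1 hr.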
Tau fluor counter – counter-screen for tau fibril formation inhibitors; tau K18 P301L (four-repeat tau fragment) Alexa594 fluorescence, heparin fibrillization; AID 1463; Potency, µM (titrated, usually from 57.7 µM), inactives show at the top dose activity change, negative = decrease; actives 0.93% (n = 280,000); also: potency is read from the fitted curve at half-maximal effect; nearly all actives have a fitted effect of over 55% in size
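Human K18 P301L tau (15 uM unlabeled plus 0.24 uM Alexa 594-labeled, final) in 100 mM sodium acetate pH 7 was mixed with compound and 20 uM heparin and incubated 6 hr at 37 C.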
An asterisk follows results filed as active; ? = inconclusive; / = not tested or not shown; [ ] = dose if it differs, or a comment. The list is not random: actives were taken first. Their share in the collection is about 5.1%. Unless noted, calls follow the shape of the dose curve; as a rule, active = well fitted curve in the direction sought with a large enough effect; inconclusive = small, poorly fitted or top-dose-only effect, or another doubt; inactive = no such curve, though single readings can be large; an effect the other way counts as inactive or inconclusive. Unless noted, % is scaled to controls: 0 for no effect and ±100 for the full control effect.

SMILES	Tau FP inhib	KDM4E inh	NPSR antagonist	PNC inhibitor	Tau fibril ThT	Tau fluor counter
COC(=O)C1(C(=O)OC)CC(CO)C(=O)[C@H]1c1ccccc1 (stereo not given in full)	4%	1%	/	/	?	0%
COc1ccc(/C=N/NC(=O)c2cccc([N+](=O)[O-])c2)cc1OC(=O)c1ccc(C)cc1	-1%	0%	-25%[46.1 µM]	64	-11%	?
Cc1cccc(C)c1NC(=O)NC1CC2CCC(C1)N2Cc1cccs1 (stereo not given)	0%	5%	-19%[46.1 µM]	-83*	-1%	-2%
C=CCn1c(O)c(N=NC(=O)CNC(=O)/C=C/c2ccc(OC)cc2)c2ccccc21	-14%	3%	52%	/	13µM*	-24%
CCOC(=O)N1CCN(C(=O)c2ccccc2Oc2ccccc2)CC1	-1%	6%	-8%[46.1 µM]	?	-7%	-7%
CC(=O)N1CCN(c2csc3ccc(Br)cc3c2=O)CC1	4%	/	/	/	?	-22%
COC(=O)c1cc(OC)c(OC)cc1NCC(=O)Nc1ccc(OC)c(OC)c1	15%	?	15%	?	-12%	-21%
CCOc1ccccc1N(CC(=O)NCCSc1ccccc1)S(=O)(=O)c1ccccc1	-4%	/	/	/	-7%	-10%
O=c1[nH]c2ccccc2nc1/C=C/c1ccc(O)cc1	4%	16µM*	29%	/	?	?
O=C1C(Nc2ccc(O)cc2)=C/C(=N/S(=O)(=O)c2cccs2)c2ccccc21	?	25%	6.3µM*	/	13µM*	13µM*[quencher]
Cc1ccc2[nH]c3c(c2c1)CCc1cn[nH]c1-3	?	?	-7%[46.1 µM]	19	13µM*	25µM*[quencher]
CCOc1ccc(NC(=O)c2ccccc2OC)cc1	-1%	5%	-8%[46.1 µM]	?	?	-7%
COc1cccc(NC(=O)Cn2c(=O)n(-c3cccc(OC)c3)c(=O)c3c4c(sc32)CCCC4)c1	?	/	/	/	16%	-15%
Cc1ccc(S(=O)(=O)N[C@H]2COC(=O)C/C=C\[C@H](C)[C@@H](NS(=O)(=O)c3ccc(C)cc3)COC(=O)C/C=C\[C@@H]2C)cc1	-2%[11.6 µM]	/	/	/	-8%[11.5 µM]	-11%[11.6 µM]
Cc1ccc(NC(=O)N2CCc3cc(S(=O)(=O)N4CCC(C)CC4)ccc32)cc1F	?	/	/	/	12%	-11%
Cc1[nH]n(-c2ncc(-c3ccccc3)s2)c(=O)c1C(c1ccc(Br)cc1)C(C#N)C#N (stereo not given)	35µM*	-2%	-54%	-6	8.9µM*	?
COC(=O)C1=C(C)N(CCc2ccc(OC)c(OC)c2)C(=O)/C1=C\N(C)C	?	-6%	-1%[46.1 µM]	7	14µM*	-26%
CC1CCN(S(=O)(=O)c2ccc(NC(=O)Cn3nnc(-c4ccccc4)n3)cc2)CC1	?	3%	?	-100*	11%	?
Cc1ccc(S(=O)(=O)N2CCc3cc(C(=O)NCCc4ccccc4)ccc32)cc1	-6%	/	/	/	2%	-22%
CCOC(=O)C1CCN(C(=O)CSc2ccc(Cl)cc2)CC1	7%	1%	-1%[46.1 µM]	-100*	1%	1%
Fc1c(F)c(F)c(CSc2nc3ccccc3[nH]2)c(F)c1F	8%	0%	5%[46.1 µM]	41	-5%	2%
CCc1sc(Nc2cccc(Cl)c2)nc1-c1cc2cccc(OC)c2oc1=O	1%	/	/	/	-18%	?
CCCCNc1c2c3c(cccc3n(C)c1=O)C(=O)c1ccccc1-2	8%	-6%	?	?	-14%	-23%
CCOc1cc(C(=O)OCc2cc(=O)n3nc(CC)sc3n2)cc(OCC)c1OCC	5%	/	/	/	?	-10%
CC(=O)n1c2ccccc2c2nc(NC(C)C)sc21	?	-10%	-7%[46.1 µM]	42	22µM*	-26%
Cc1nn2c(-c3ccncc3)nnc2c2ccccc12	-1%	-4%	-18%[46.1 µM]	-5	-7%	1%
COC(=O)C1=C(Cn2cnc3ccccc32)NC(=O)NC1c1cc(C)ccc1C (stereo not given)	-4%	2%	-12%[46.1 µM]	-103*	-4%	-6%
COc1ccc2oc(-c3ccc(NC(=O)c4ccc(Cl)cc4Cl)cc3)nc2c1	-8%	/	/	/	?	0%

Screening data (PubChem)
